# High-throughput results: PubChem, several laboratories
# Ins promoter up = insulin promoter activators in MIN6 cells, imaging, high-content screening, mouse beta cells; MIN6 insulin promoter-GFP reporter; active compounds read high; z-score at 5 µM; 0.3% of 190,000 active; AID 1625, 2009;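 active means z-score above 3 at 5 µM with at least 500 cells counted in the well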
# Lmaj promast = Leishmania major promastigote growth inhibition, primary screen. Leishmania major promastigotes, resazurin fluorescence viability. 9% of 200,000 active. AID 1063, 2008. inhibition, % at 10 µM; in the data active means inhibition above about 50%;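 further: promastigotes grown with compound for 44 hours at 28 °C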
# INS promoter inh = inhibitors of insulin promoter-driven GFP, primary screen, imaging, TRM-6 cells (human fetal islet line), eGFP reporter, cell count; reporter expression induced with tamoxifen; inhibition, % at 2 µM; 0.9% of 130,000 active; AID 1273, 2008;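 active means inhibition above the mean plus 3 SD, with well images judged a real hit on visual review, cut at about 60% in these data, passing the limit was not always enough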
# Autophagy mod = autophagy modulators in MEF cells, primary screen, imaging, high-content, MEF GFP-LC3 | calls only at 10 µM (by protocol) | MEF GFP-LC3 puncta imaging; test concentration mostly 10 µM | AID 463193, 2010 | 0.98% of 190,000 active;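 active means percentage of spot-positive cells more than 3 SD above its plate mean, without a fluorescence outlier flag or 80% toxicity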;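 further: spot-positive cell cutoff set from DMSO-treated cells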
# WT yeast gro inh = growth inhibition of WT strain, primary screen, mitochondrial fusion inhibitor project, WT and mutant strains, chemical genetic; 2.1% of 190,000 active; mitochondrial fusion phenotypic screen; inhibition, % at 10 µM; in the data active means inhibition above about 58%; tested in S. cerevisiae
# * marks the source's active call; other numbers are inactive results; i = inactive; · = no result shown; + = active, no number. The list is not random: actives were taken first. Their share in the collection is about 11%.
SMILES,Ins promoter up,Lmaj promast,INS promoter inh,Autophagy mod,WT yeast gro inh
CN1/C(=C\C(=S)Nc2ccccc2)C(C)(C)c2ccccc21,-0.03,42,·,i,61*
CCSc1cc(N2CCCC2)nc(-c2ccccc2Cl)n1,0.06,32,-40,i,2
CC1Cc2ccccc2N1C(=O)CSc1nnnn1C(C)C (stereo not given),-0.39,4,-34,i,5
CC(=O)N1CCc2cc(S(=O)(=O)NCCN3CCC(C)CC3)ccc21,-1.3,58*,-48,i,-13
O=C(Nc1cccnc1Oc1ccc(Cl)cc1)c1cccc2ccccc12,-0.2,·,·,·,·
O=S(=O)(c1ccccc1)N(CC(O)Cn1c2ccccc2c2ccccc21)c1ccccc1 (stereo not given),-2.1,100*,·,i,51
CC(=O)c1cccc(NC(=O)C=C(C)C)c1,-0.29,98*,13,i,12
CCc1c(-c2ccccc2)[n+](=O)c2c(n1[O-])CCC2,-0.22,·,·,·,·
CCCNC(=O)c1ccc(CN2CCc3ccccc3C2)cc1,-0.45,56*,-39,i,1
CC1CC(C)(C)NC(=S)N1CCCC(=O)Nc1ccc(F)cc1 (stereo not given),0.22,-2,·,i,18
COCc1c(C(=O)N/N=C/c2cccc3ccccc23)nnn1-c1nonc1N,0.05,-3,·,i,8
COc1cccc(C=Nc2cccc3c(=O)[nH][nH]c(=O)c23)c1O,-0.3,-7,-6,i,10
CCCc1cc2c(=O)c(-c3nc4ccccc4s3)c(COCC(=O)O)oc2cc1O,-0.08,-6,-33,i,-1
COc1ccc(C(=O)NC(=S)N2CCN(C)CC2)cc1Br,-0.05,-6,0,i,-1
Oc1cc2c(cc1C(c1ccc(Br)cc1)N1CCCC1)OCO2 (stereo not given),-0.03,73*,30,i,21
COc1ccc(/C=N/n2c(-c3ccco3)nc3ccccc3c2=O)cc1,-0.33,2,71,i,-7
CNCCC1Sc2ccccc2Oc2ccccc21 (stereo not given),-1.2,95*,-67,i,5
CCCCN(CCCC)C(=S)NC(=O)c1ccccc1Cl,-0.75,0,-91,i,64*
OCCNCCNCc1ccc(-c2ccccc2)cc1,-0.39,100*,-7,i,3
Cc1ccc(NC(=O)Cn2ccc([N+](=O)[O-])n2)cc1Cl,-0.01,8,·,i,-10
O=C(Nc1nc(-c2ccccc2)cs1)C1COc2ccccc2O1 (stereo not given),0.09,3,-25,i,-6
COc1ccccc1C1CCN(C(=O)c2cccc([N+](=O)[O-])c2)CC1,-0.63,·,·,·,·
C[C@@H](C(=O)Nc1nc(-c2ccccn2)cs1)N1C(=O)C2CCCCC2C1=O (stereo not given in full),1.2,100*,·,i,55
Cc1nnc(SCC(=O)c2ccc(Cl)cc2)s1,0.13,5,71*,i,-6
Cc1ccc(Nc2nc(N)nc(CN3CCCCCC3)n2)cc1,0.05,-4,3,i,-9
SMILES,Ins promoter up,Lmaj promast,INS promoter inh,Autophagy mod,WT yeast gro inh
CCc1cccc2c(C(=S)N3CCOCC3)c[nH]c12,0.39,1,·,i,-10
O=C1C(=O)N(c2ccc(O)cc2)C(c2ccccc2[N+](=O)[O-])/C1=C(\O)c1ccccc1 (stereo not given),0.25,·,·,·,·
CCOc1ccc(C(=O)Nc2ncccc2Cl)cc1,-1.3,-5,·,i,-21
N#C/C(=C\c1cc2ccccc2nc1N1CCCCC1)C(N)=O,0.19,76*,7,i,7
COc1ccc(C(=O)OCC(=O)NCc2ccccc2)c(OC)c1OC,0.04,-6,·,i,10
CCCCOc1cccc(C(=O)NC(=S)Nc2cccnc2)c1,-0.28,51*,-46,i,18
CCOC(=O)C1CCN(C(c2cc3ccc(C)c(C)c3[nH]c2=O)c2nnnn2C2CCCCC2)CC1 (stereo not given),-0.82,86*,·,i,0
Cc1ccccc1C(=O)NC(=S)Nc1ccc(S(=O)(=O)N(C)c2ccccc2)cc1,-0.7,100*,60,i,21
COc1cc(CNCc2ccccn2)ccc1OCc1ccc(Cl)c(Cl)c1,-0.99,100*,·,i,72*
CCOc1ccc2nc(NC(=O)C3CCCN(S(=O)(=O)c4cccs4)C3)sc2c1 (stereo not given),0.22,55*,·,i,42
Cc1nnc(SCc2nnc(-c3cccs3)o2)s1,0.6,-8,·,i,-5
c1ccc(CCn2c(C3CC3)nc3ccccc32)cc1,-1.1,63*,-59,i,-5
CCOC(=O)C(NC(=O)c1ccc(Cl)cc1Cl)(Nc1ccc(C)cc1)C(F)(F)F (stereo not given),·,16,54,i,3
CCC(=O)Nc1nc2ccccc2n1Cc1ccc(Cl)cc1,-0.44,99*,·,i,64
Cc1ccc(C(=O)CN(C(=O)c2ccc(Cl)cc2)N2C(=O)CCC2=O)cc1,0.06,89*,·,i,1
CCOC(=O)C1CCN(Cc2cc(=O)n3c(-c4ccccc4)csc3n2)CC1,-0.01,88*,36,i,-8
O=C(NCc1ccco1)c1cnn2cccnc12,0.65,4,·,i,-6
O=C(COC(=O)Cn1cnc2ccccc2c1=O)Nc1cc(Cl)ccc1[N+](=O)[O-],-4.3,-7,-13,i,-1
COc1ccc(C2=NCN(c3ccc(C)cc3)C(=S)N2)cc1,-0.21,-6,23,i,-4
COCCN(C(=S)Nc1c(C)cccc1C)C(C)c1cccs1 (stereo not given),-0.17,56*,-85,i,38
CSc1ccccc1C(=O)N1CCOCC1,·,-6,29,i,-14
C=CCNC(=S)NN=C1CCCCCCC1,-0.21,7,·,i,60*
Cc1ccccc1C(=O)Nc1nnc(CC(=O)N/N=C/c2ccncc2)s1,0.11,·,·,·,·
Cc1ccccc1-c1nnn(C/C(N)=N/O)n1,-0.17,-6,·,i,20
COc1ccc(NS(=O)(=O)c2ccc3nc(COc4cccc5ccccc45)[nH]c3c2)cc1,-0.17,95*,0,i,6
CCCCC1(C)NC(=S)N2N1C(=S)NC2(C)CCCC (stereo not given),-0.28,·,·,·,·
